Entries with a potency or affinity are not part of this list. A number with no mark means an inactive call. No cut-off for these calls is given here.

The experiment concerns the target T1, fMet-Leu-Phe receptor (Homo sapiens) (UniProt P21462).
T1 sequence (whole entry): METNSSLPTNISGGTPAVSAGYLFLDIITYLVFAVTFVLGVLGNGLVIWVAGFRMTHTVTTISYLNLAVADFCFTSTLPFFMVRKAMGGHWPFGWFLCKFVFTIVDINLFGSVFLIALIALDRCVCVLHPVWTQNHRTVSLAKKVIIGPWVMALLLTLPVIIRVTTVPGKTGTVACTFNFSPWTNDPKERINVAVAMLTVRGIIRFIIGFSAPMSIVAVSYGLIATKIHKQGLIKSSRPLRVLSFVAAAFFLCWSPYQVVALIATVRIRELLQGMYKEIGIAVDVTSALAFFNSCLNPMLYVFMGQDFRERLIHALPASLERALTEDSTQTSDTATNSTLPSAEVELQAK
The experiment in a line: FPR1 fluorescent ligand binding inhibitors, dose response, cell-based, flow cytometry, Ki from IC50 (AID 724). In kind it is functional. On the technique in general: A flow cytometer gives signals particle by particle.
For the molecule `COc1ccc(C2C(C(=O)N3CCCC(C)C3)c3ccccc3C(=O)N2C)cc1` (stereo not given), the KI MICROM was more than 44.3 µM.

For `O=C(Oc1ccc2c(=O)c(Oc3ccccc3Br)c(C(F)(F)F)oc2c1)c1cccs1`, the KI MICROM was more than 44.3 µM.

As to `COc1cccc(/C=C2/C(=O)NN(c3ccc(C)cc3)C2=O)c1`, the KI MICROM is more than 44.3 µM.

Turning to `Cc1cccc(C)c1NC(=O)C(NC(=O)Cc1cccs1)c1ccccc1` (stereo not given), the KI MICROM was more than 44.3 µM.

Turning to `CCc1cc2c(=O)c(-c3nc4ccccc4n3C)c(C)oc2cc1OC(C)=O`, the KI MICROM is 0.3 µM (active).

For `COc1ccc(OC)c(CNC(=O)Cn2c(=O)sc3ccccc32)c1`, the KI MICROM was more than 44.3 µM.

As to `O=C(Oc1ccc2c(=O)c(-c3ccccc3Cl)c(C(F)(F)F)oc2c1)c1cccs1`, the KI MICROM was 1.1 µM (active).

As to `COc1ccc(-c2c(C(F)(F)F)oc3cc(OC(=O)c4ccco4)ccc3c2=O)cc1OC`, the KI MICROM is 3.3 µM (active).

Regarding `CC(C)C(=O)N(Cc1ccco1)S(=O)(=O)c1cccc2cccnc12`, the KI MICROM is more than 44.3 µM.

Take `Cc1sc2c(c1C)c(=O)n(Cc1ccccc1)c(=O)n2Cc1ccccc1F`: the KI MICROM is more than 44.3 µM.

Take `O=C1CC(c2ccccc2C(F)(F)F)C2=C(CC(c3cccs3)CC2=O)N1` (stereo not given): the KI MICROM is more than 44.3 µM.

On to `Cc1[nH]c2c(-c3ccc(Cl)cc3)c(C(F)(F)F)nn2c(=O)c1Cc1ccccc1`, for which the KI MICROM was 2.5 µM (active).

With `CCCC(=O)N(Cc1ccco1)S(=O)(=O)c1cccc2cccnc12`, the KI MICROM was more than 44.3 µM.

For the molecule `COCCN1C(=O)C(O)=C(C(=O)c2ccccc2)C1c1ccccc1OC` (stereo not given), the KI MICROM was 12.4 µM.

As for `CCC(C)(C(=O)NC1CCCCC1)N(Cc1cccs1)C(C)=O` (stereo not given), the KI MICROM is more than 44.3 µM.

Take `COc1cccc(-c2ccnc3[nH]n(-c4ccccc4)c(=O)c23)c1`: the KI MICROM is more than 44.3 µM.

Take `Cc1cccc(C2CC(=O)NC3=C2C(=O)CC(c2cccs2)C3)c1` (stereo not given): the KI MICROM is more than 44.3 µM.

Turning to `COc1ccc(-c2c(C)nn3c(=O)c4c([nH]c23)CCCC4)cc1`, the KI MICROM is more than 44.3 µM.

With `COc1ccccc1-c1c(C(F)(F)F)oc2cc(OC(=O)c3ccco3)ccc2c1=O`, the KI MICROM is 1.1 µM (active).

For the molecule `COc1ccc(-c2c(C(F)(F)F)oc3cc(OC(=O)c4cccnc4)ccc3c2=O)cc1OC`, the KI MICROM is 8.9 µM (active).

These data come from ChEMBL document CHEMBL1201862, “PubChem BioAssay data set” (2004).
